The record followed here is PubChem BioAssay (NCI).

The panel holds about 83,000 compounds, 20% with a hit somewhere; the sample as a whole holds those more often.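 Negative percent growth values reflect cell death: -40 means 40% of the cells present at the start died, and -100 means all died.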 Values without a mark were called inactive. Calls of active or inactive are those of the source. How the source made its calls: active means growth percent below 10; inactive means the rest.

What all share (assay): NCI-60 one-dose screen, 48 h (100 = growth as untreated, 0 = no growth, -100 = all killed)
Holding throughout (settings): 10 µM unless noted

The subject of test [1] is NCI-H23 lung.
Test [2] has as its system NCI-H226 lung.
Test [3] relates to NCI-H322M lung.
The subject of test [4] is HOP-62 NSCLC.
Test [5] concerns NCI-H460 lung.
The subject of test [6] is HOP-92 NSCLC.
The subject of test [7] is NCI-H522 lung.
The test system of test [8] is A549/ATCC NSCLC.
In test [9] the test system is 786-0 renal.
The subject of test [10] is COLO 205 colon.

Regarding `CC(=O)/C(=C/c1cccc(Cl)c1)C(=O)c1ccccc1`, the growth in [1] is 90.2%; in [2] it was 84.1%; in test [3], 100%; in [4], 95.7%; in test [5], 102%; in test [6] it was 88.7%. Besides, the growth is 56.6% in test [7], 82.6% in test [8], 93.2% in test [9] and 107% in [10].

For the compound `COc1cccc(/C=C2/C(=O)N(Cc3ccco3)SC2=S)c1OC`, the growth in test [1] is 108%; in [2] it was 101%; in [3] it was 98.7%; in test [4], 105%; in [5], 102%; in [6], 93%. Further, the growth in [7] was 83.7%; in [8], 100%; in test [9], 101%; in [10], 111%.

Turning to `CC(C)n1cc2c(N)ncnc2n1`, the growth is 103% in test [1]; 94.5% in test [2]; 86.6% in test [3]; 96.4% in test [4]; 107% in test [5]; 144% in [6]. Besides, the growth was 99.3% in test [7], 102% in test [8], 100% in test [9] and 118% in test [10].

Take `CN(CC(=O)N(Cc1ccc(C2CCCCC2)cc1)c1ccc(C(=O)NO)cc1)S(=O)(=O)c1c(F)c(F)c(F)c(F)c1F`: the growth in test [1] was 53.9%; in test [2], 100%; in test [3], 90%; in [4], 103%; in test [5] it was 99.5%; in [6], 95%. Besides, the figures for the growth in [7], in test [8] and in [10] were 45.3%, 102% and 67.9%, respectively.

On to `CNC(=O)c1cc(Oc2ccc3nc(NC(=O)Nc4ccc(N5CCC(N(C)C)CC5)cc4)sc3c2)ccn1`, for which the growth in test [1] was 88.1%; in test [2] it was 94.9%; in test [3], 88.9%; in test [4], 93.5%; in test [5], 81.6%; in [6], 74.7%. For the same compound, the results for the growth in [7], in [8] and in [10] were 117%, 79.8% and 80%, respectively.

With `CN1CCN(Cc2ccc(NC(=O)c3[nH]ncc3Nc3ncnc4sccc34)cc2)CC1`, the growth in [1] was -1.52% (active); in test [2], 10.9%; in [3] it was 21.6%; in [4], 22.4%; in test [5], 5.43% (active); in [6] it was -13.3% (active). Further, the growth in test [7] is 14%; in test [8] it was 13.5%; in [10], -8.12% (active).

For `CCN1CCN(Cc2ccc(NC(=O)Nc3nc4ccc(Oc5ccnc(C(=O)NC)c5)cc4s3)cc2C(F)(F)F)CC1`, the growth in test [1] is -12.2% (active); in [2], -1.71% (active); in test [3], 17.1%; in test [4], -13% (active); in [5] it was -66.7% (active); in [6], -68.3% (active). Also, the growth was -46.5% (active) in test [7], -41.7% (active) in test [8] and -40.5% (active) in test [10].

Regarding `COc1ccc(-c2cn3c(-c4ccc(OC)cc4)cnc3c(Oc3ccc4c(C)cc(=O)oc4c3)n2)cc1`, the growth in test [1] was 33%; in test [2], 70.7%; in [3] it was 82%; in test [4], 40.9%; in test [5], 26.4%; in test [6] it was -13.6% (active). The results for the growth in test [7], in test [8] and in [10] were 39.6%, 16.5% and 56.1%, respectively.

In the case of `Cl/C(=N\Nc1ccccc1)c1ccccc1`, the growth is 91.4% in test [1]; 91% in test [2]; 75.4% in [3]; 96% in test [4]; 106% in test [5]; 97.9% in test [6]. The growth in [7] was 72.8%; in test [8] it was 85.4%; in test [9] it was 102%; in test [10] it was 98.4%.

Turning to `CCCCN(CCCC)CCC(C)(O)c1cc2ccccc2c2ccccc12` (centres undefined), the growth in test [1] was 83.8%; in test [2] it was 107%; in test [3], 73.5%; in [4], 106%; in [5], 90.1%; in [6], 44.2%. Also, the growth in test [7] is 91.4%; in test [8], 83.5%; in test [9], 103%; in [10] it was 92.7%.

Regarding `CCOC(=O)/C=C/C(=O)[C@H](CC(C)C)NC(=O)[C@H](Cc1ccccc1)NC(=O)OCc1ccccc1`, the growth in [1] is 91%; in [2], 102%; in test [3] it was 103%; in [4], 108%; in test [5], 84.9%; in [6], 79.7%. For the same compound, the growth was 18% in [7], 73.3% in [8], 30% in test [9] and 67.5% in test [10].

For `CCNS(=O)(=O)c1ncnc2nc[nH]c12`, the growth in test [1] was 97.1%; in [2], 120%; in [3], 111%; in test [4] it was 105%; in test [5], 104%; in [6], 98.6%. Also, the growth was 88.5% in [7], 119% in [8], 104% in [9] and 112% in test [10].

Take `COC1/C=C\OC2(C)Oc3c(C)c(O)c4c(O)c(c(CN(C)CCO)c(O)c4c3C2=O)NC(=O)/C(C)=C\C=C/C(C)C(O)C(C)C(O)C(C)C(OC(C)=O)C1C` (centres undefined): the growth in test [1] was 91.9%; in test [2], 104%; in [3] it was 97.8%; in [4], 89.7%; in [5] it was 103%; in test [6], 115%. Moreover, the growth is 87.8% in test [7], 116% in [8], 95.9% in test [9] and 108% in test [10].

Regarding `C/C(=C(/c1ccc(O)cc1)c1ccc(Cl)cc1)c1ccccc1`, the growth in test [1] was -62.5% (active); in test [2] it was -80.4% (active); in test [3], -95% (active); in test [4] it was -90.8% (active); in [5] it was -91.2% (active); in test [6] it was -96% (active). Further, the growth in test [7] was -78% (active); in test [8] it was -85.8% (active); in [9], -89.3% (active); in test [10], -82.8% (active).

In the case of `C/C=C/C(N)=O`, the growth in test [1] is 96.9%; in [2], 93.4%; in test [3], 93.4%; in test [4], 109%; in [5], 102%; in [6], 91.1%. Also, the growth is 104% in test [7], 106% in test [8] and 107% in test [10].

As for `CS(=O)(=O)c1ccc(-c2cnc3ccc(-c4cccc(S(C)(=O)=O)c4)nn23)cc1`, the growth is 44% in test [1]; 65.1% in test [2]; 32.8% in [3]; 59.2% in test [4]; 21.4% in [5]; 16% in test [6]. In addition, the growth in test [7] was 58.4%; in test [8], 31%; in test [10], 46.2%.

Turning to `COc1nc2c(cc1S(=O)(=O)c1ccccc1)CCc1c-2cnn1Cc1ccccc1`, the growth in [1] is 54.1%; in [2], 65.9%; in test [3] it was 60.1%; in [4], 56.2%; in [5], 54%; in test [6] it was 3.62% (active). Also, the growth in [7] is 43.2%; in [8] it was 57.9%; in test [9], 52.3%; in [10], 60.9%.

In the case of `CC#Cc1nc2ccccc2c(=O)[nH]1`, the growth in [1] is 80.6%; in test [2], 64.5%; in [3] it was 104%; in [4] it was 58.3%; in test [5], 73%; in [6], 92.7%. In addition, the growth is 52.6% in [7], 72.2% in test [8], 42% in [9] and 78.7% in test [10].

Regarding `O=C(CNC1C2CC3CC(C2)CC1C3)Sc1nnc2sc3ccccc3n12` (centres undefined), the growth in test [1] was 95%; in [2] it was 91.3%; in test [3], 113%; in test [4], 104%; in [5], 97.9%; in test [6], 46.2%. In addition, the growth in test [7] is 96.4%; in test [8] it was 108%; in [10], 106%.

`Cc1ccc(S(=O)(=O)n2cc(-c3csc(-c4cn(C)c5ncccc45)n3)c3ccccc32)cc1`: the growth in test [1] was 68.1%; in test [2], 77.6%; in [3], 79.5%; in test [4], 51.8%; in test [5], 30.3%; in test [6] it was 35.8%. In addition, the growth in test [7] is 45.6%; in test [8] it was 41.5%; in test [9], 77.9%; in [10] it was 43.6%.

With `C=C1CCC2C3(C)COC(c4cccc(Cl)c4)OC3CCC2(C)C1/C=C/C1=CCOC1=O` (centres undefined), the growth in test [1] was 38.2%; in test [2], 61%; in [3] it was 90.2%; in test [4], 76.7%; in test [5], 36.2%; in [6], 98.2%. Besides, the growth in test [7] is 57.8%; in test [8], 58.4%; in test [9] it was 65.9%; in test [10], 106%.

`CN(C)c1ccc(/C=C(\C#N)c2nc3ccccc3s2)cc1`: the growth in [1] was 102%; in [2] it was 101%; in [3], 86.8%; in [4], 116%; in test [5], 103%; in [6] it was 104%. The growth in test [7] was 92.7%; in test [8], 105%; in test [9], 96.8%; in [10], 123%.

In the case of `CCOC(=O)c1cnc2ccc(OC)cc2c1Nc1cccc(S(=O)(=O)NC)c1`, the growth in [1] is 91.8%; in test [2], 108%; in test [3], 99.8%; in [4], 99.6%; in [5], 114%; in test [6], 112%. Besides, the growth was 99.8% in [7], 103% in test [8], 77.1% in test [9] and 134% in test [10].

As for `Cc1sc2nc3[nH]/c(=C\c4ccc(Cl)cc4)c(=O)n3c(=O)c2c1C`, the growth was 103% in test [1]; 100% in test [2]; 103% in test [3]; 110% in test [4]; 104% in [5]; 92.7% in [6]. The growth in [7] is 88.1%; in test [8], 94.1%; in [9], 95.1%; in test [10], 112%.

As for `CNC(=S)N/N=C/CSC/C=N/NC(=S)NC`, the growth in test [1] is 85.2%; in test [2], 104%; in [3], 106%; in test [4], 90.5%; in test [5], 70.5%; in test [6] it was 101%. The growth in test [7] is 18.7%; in test [8] it was 62.8%; in test [9], 96.1%; in test [10], 39.1%.

In the case of `CS(=O)CCCCCN=C=S` (centres undefined), the growth was 4.24% (active) in test [1]; -8.26% (active) in [2]; 1.21% (active) in test [3]; -7.49% (active) in [4]; 0.781% (active) in [5]; 19.5% in test [6]. The growth in test [7] is -25.4% (active); in [9], 9.82% (active); in test [10] it was -51.6% (active).

Take `O=C(Nc1ccc(Nc2cc(Nc3ccccc3)ncn2)cc1)Nc1cc(C(F)(F)F)ccc1F`: the growth is 77.5% in [1]; 94.7% in test [2]; 61.9% in test [3]; 68.6% in test [4]; 69.8% in [5]; 49.3% in test [6]. The figures for the growth in test [7], in test [9] and in [10] were 24.5%, 84.4% and 64.4%, respectively.

Consider `CCCCNP1(NCCCC)=NP(NCCCC)(NCCCC)=NP(NCCCC)(NCCCC)=NP(NCCCC)(NCCCC)=N1`, for which the growth was -49.6% (active) in test [1]; 22.4% in test [2]; 9.1% (active) in test [3]; 10.2% in test [4]; -8.78% (active) in test [5]; -24.3% (active) in test [6]. Further, the growth in test [7] was 7.68% (active); in test [9], -6.24% (active); in test [10], -26.2% (active).
